Screens as filed in PubChem BioAssay.
PLCg1 inh = PLC-gamma1 (human) inhibition, primary screen | P19174 | purified PLC-gamma1, fluorogenic substrate, fluorescence | inhibition, % at 12.2 µM | 0.84% of 370,000 active | AID 720700
MsrA act = bovine methionine sulfoxide reductase A activation. purified bovine MsrA, absorbance read-out. activation, % at 10.6 µM. 0.3% of 360,000 active; in the data active means activation above about 7.5%;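 further: 0% = vehicle and 100% = reference activator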
PLCb3 inh = inhibitors of human phospholipase C beta3. Purified PLC-beta3, fluorogenic substrate, fluorescence. inhibition, % at 12.2 µM. Q01970. AID 720704. 0.18% of 370,000 active; in the data active means inhibition above about 11%;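 further: 0% = median of compound wells on plate and 100% = full blocker control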
MsrA inhibitor = inhibitors of bovine MsrA; purified bovine MsrA, absorbance read-out; inhibition, % at 15.5 µM; 0.75% of 360,000 active; AID 651718; in the data active means inhibition above about 4.5%;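 further: 0% = vehicle wells with enzyme and 100% = reference inhibitor wells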
PLCg1 ctr = PLC-gamma1 inhibition, counter-screen for PLC-beta3 hits; shares compounds with PLCg1 inh; purified PLC-gamma1, fluorogenic substrate, fluorescence; inhibition, % at 12.3 µM; 3.1% of 3,300 active
PLCb3 confirm = confirmation of human PLC-beta3 inhibitors | shares compounds with PLCg1 inh | purified PLC-beta3, fluorogenic substrate fluorescence | inhibition, % at 12.3 µM | 1% of 3,300 active | AID 743261; in the data active means inhibition above about 11%
Active calls of the source: *. This is a sample that favours compounds with a hit; in the whole collection about 1.9% have one here. Unless noted, no stated cut-off is given here; in the data, active means inhibition above about 9.5%; inactive means the rest.

What do the screens show for `Cc1cccc(NC(=O)CCc2ccccc2)c1C`?
PLCg1 inh: 12*; MsrA act: -7; PLCb3 inh: 4; MsrA inhibitor: 1; PLCg1 ctr: -10; PLCb3 confirm: 0

What do the screens show for `CCc1cccc(NC(=S)Nc2ccc(CN3CCOCC3)cc2)c1`?
PLCg1 inh: 9.8*; MsrA act: -2; PLCb3 inh: 2; MsrA inhibitor: 2; PLCg1 ctr: -4; PLCb3 confirm: -1

What do the screens show for `COC(=O)[C@]12C[C@H](CC(=O)NCCCCc3ccccc3)C(=O)N(Cc3ccccc3)C1=C[C@H](C(C)(C)C)O[C@@H]2C`?
PLCg1 inh: -2; PLCb3 inh: -1; MsrA inhibitor: 0

How did O=C(NCCCN1CCOCC1)C(=O)NCc1ccccc1 do in these assays?
PLCg1 inh: -2; MsrA act: -4; PLCb3 inh: -5; MsrA inhibitor: 1

Results for COc1ccc(NC(=O)c2cc(-c3cc(F)ccc3OCC3CCCO3)n[nH]2)cc1OC (stereo unspecified) ?
PLCg1 inh: 12*; MsrA act: -8; PLCb3 inh: 3; MsrA inhibitor: 1; PLCg1 ctr: -2; PLCb3 confirm: 0

Results for CC(C)(C)OC(=O)N(CCc1ccccc1)Cc1ccc(OCc2cccc(NC(=O)C3CC3)c2)cc1 ?
PLCg1 inh: 2; MsrA act: -1; PLCb3 inh: 2; MsrA inhibitor: 0

What do the screens show for `Cc1cccc(S(=O)(=O)NC(=O)C2(C)CCN2C(=O)Cc2ccc(Cl)cc2Cl)c1` (stereo unspecified)?
PLCg1 inh: -3; MsrA act: 0; PLCb3 inh: 2; MsrA inhibitor: 0

How did O=C(c1ccc(S(=O)(=O)N2CCCCCC2)cc1)N1CCN(c2ccccc2F)CC1 do in these assays?
PLCg1 inh: 12*; MsrA act: -3; PLCb3 inh: -1; MsrA inhibitor: 1; PLCg1 ctr: -4; PLCb3 confirm: -1

What do the screens show for `COc1ccc(CNC(=O)c2cccc(S(=O)(=O)N3CCCCC3)c2)cc1OC`?
PLCg1 inh: 1; MsrA act: -2; PLCb3 inh: -4; MsrA inhibitor: -1

How did CCCCNC(=O)C[C@@H]1C[C@@]2(C(=O)OC)CCCCC=C2N(Cc2cccc3ccccc23)C1=O do in these assays?
PLCg1 inh: 11*; MsrA act: -11; PLCb3 inh: -2; MsrA inhibitor: 0; PLCg1 ctr: -1; PLCb3 confirm: 4

What do the screens show for `Cc1ccc(C(=O)NC2CCC(C)CC2)s1` (stereo unspecified)?
PLCg1 inh: 1; MsrA act: -7; PLCb3 inh: -8; MsrA inhibitor: 0

Results for COC(=O)c1cccc(N2C(=O)C[C@](Sc3ccc(OC)cc3)(C(=O)N3CCOCC3)[C@H]2c2ccc(OC)cc2)c1 ?
PLCg1 inh: 15*; PLCb3 inh: 6; PLCg1 ctr: -5; PLCb3 confirm: 0

What do the screens show for `O=C(Nc1nc2c(Cl)cccc2s1)C1CC1`?
PLCg1 inh: -2; MsrA act: -3; PLCb3 inh: -9; MsrA inhibitor: 0

Results for CCn1c2ccccc2c2cc(NC(=O)CSc3nnc(-c4cccc(F)c4)o3)ccc21 ?
PLCg1 inh: 13*; MsrA act: 0; PLCb3 inh: 8; MsrA inhibitor: 1; PLCg1 ctr: -17; PLCb3 confirm: -18

Results for CCc1ccccc1NCC(=O)Nc1ccc(Cl)c(C(F)(F)F)c1 ?
PLCg1 inh: 12*; MsrA act: -2; PLCb3 inh: 8; MsrA inhibitor: -1; PLCg1 ctr: -1; PLCb3 confirm: 1

Results for COc1ccc(C(=O)N2CCN(C3CCC(c4ccccc4)CC3)CC2)cc1OC (stereo unspecified) ?
PLCg1 inh: 15*; MsrA act: 1; PLCb3 inh: 5; MsrA inhibitor: 1; PLCg1 ctr: -12; PLCb3 confirm: -2

What do the screens show for `CN(C)S(=O)(=O)c1cc(C(=O)NCC2CCCO2)c(Cl)cc1Cl` (stereo unspecified)?
PLCg1 inh: 9.5*; MsrA act: -2; PLCb3 inh: 6; MsrA inhibitor: 0; PLCg1 ctr: -1; PLCb3 confirm: 3

What do the screens show for `COc1cccc(CNC(=O)[C@H]2CCCN2C(=O)[C@H]2CCCN2C(=O)OC(C)(C)C)c1`?
PLCg1 inh: -2; PLCb3 inh: 3; MsrA inhibitor: 0

What do the screens show for `CC(=O)NN1C(=O)/C(=C2/Sc3ccccc3N2C)SC1=S`?
PLCg1 inh: 0; MsrA act: -4; PLCb3 inh: -3; MsrA inhibitor: 0

What do the screens show for `COc1ccc(CCN(C)C2CCCN(C(=O)CCC(F)(F)F)C2)cc1OC` (stereo unspecified)?
PLCg1 inh: 9.6*; MsrA act: -2; PLCb3 inh: -8; MsrA inhibitor: 1; PLCg1 ctr: -1; PLCb3 confirm: -3

What do the screens show for `CCOC(=O)C1C(=O)OC(C)(C)C1C(C)C(=O)c1ccc(C)cc1` (stereo unspecified)?
PLCg1 inh: 9.5*; MsrA act: 4; PLCb3 inh: 9; MsrA inhibitor: 0; PLCg1 ctr: -2; PLCb3 confirm: -4

Results for O=C(O)c1cccc(Nc2cc(Cl)c3nonc3c2[N+](=O)[O-])c1 ?
PLCg1 inh: 13*; MsrA act: -7; PLCb3 inh: 3; MsrA inhibitor: 4.6*; PLCg1 ctr: -1; PLCb3 confirm: 2

Results for COc1cc(NS(=O)(=O)c2ccc(NC(=S)NC(=O)COc3ccccc3OC)cc2)nc(OC)n1 ?
PLCg1 inh: 14*; MsrA act: 1; PLCb3 inh: -4; MsrA inhibitor: 0; PLCg1 ctr: -3; PLCb3 confirm: -7

How did C[C@H](NC(=O)[C@@H]1CSC2c3ccccc3C(=O)N21)C(=O)NCCc1ccc(F)cc1 (stereo partly specified) do in these assays?
PLCg1 inh: 12*; MsrA act: -2; PLCb3 inh: -11; MsrA inhibitor: 1; PLCg1 ctr: -8; PLCb3 confirm: -7

What do the screens show for `Cc1cccc(OC(C)C(=O)N(Cc2cccs2)C2CCS(=O)(=O)C2)c1C` (stereo unspecified)?
PLCg1 inh: 13*; MsrA act: -6; PLCb3 inh: 3; MsrA inhibitor: 2; PLCg1 ctr: -4; PLCb3 confirm: 2

Results for Cc1ccc(CSc2nnc(-c3ccccc3)n2Cc2ccco2)cc1 ?
PLCg1 inh: 0; PLCb3 inh: 0

How did Clc1cccc(Cl)c1OCCCCN1CCCCC1 do in these assays?
PLCg1 inh: 12*; MsrA act: -1; PLCb3 inh: -3; MsrA inhibitor: 0; PLCg1 ctr: 2; PLCb3 confirm: 0

What do the screens show for `Nc1cc(OC(=O)c2cccs2)nn1S(=O)(=O)c1ccccc1`?
PLCg1 inh: 0; MsrA act: -3; PLCb3 inh: 0; MsrA inhibitor: -2

What do the screens show for `CCCC(=O)OCC(=O)Nc1ccc(N=Nc2ccccc2)cc1`?
PLCg1 inh: 9.6*; MsrA act: 1; PLCb3 inh: 9; MsrA inhibitor: 4; PLCg1 ctr: 3; PLCb3 confirm: 2

How did O=C(COC(=O)/C=C/c1ccccc1)Nc1ccccc1Br do in these assays?
PLCg1 inh: -1; MsrA act: -2; PLCb3 inh: 2; MsrA inhibitor: 2

How did C/C(=N/NC(=O)c1ccncc1)c1ccccc1 do in these assays?
PLCg1 inh: 1; MsrA act: -1; PLCb3 inh: -6; MsrA inhibitor: 1
